We go through 56 compounds from PubChem BioAssay AID1159554 (Broad Institute, 2015).

About 2,100 (2.2%) of roughly 94,000 compounds were called active. No stated cut-off is given here; in the data, active means activity change below about -80%; inconclusive means no clear call, values can overlap the other calls; inactive means above that. The sample as a whole holds a higher share of actives than the screen did.

This experiment is described as follows: Dd2 malaria parasite growth inhibition – SYBR Green fluorescence, single dose replicates, primary screen (AID 1159554). As to conditions: P. falciparum Dd2 growth, 72 h, at 10 µM, hits give low values.
In the case of `CC(C)NC(=O)N(C)C[C@@H]1OCCCC[C@@H](C)Oc2ccc(NC(=O)Cc3ccccc3)cc2C(=O)N([C@H](C)CO)C[C@H]1C`, the activity change is -13.3% (inactive).
On to `CO[C@H]1CN(C)C(=O)c2cc(NS(=O)(=O)c3ccccc3)ccc2OC[C@@H](C)N(Cc2nccs2)C[C@@H]1C`, for which the activity change was -8.31% (inactive).
`Cc1ccc(S(=O)(=O)Nc2ccc3c(c2)C(=O)N([C@H](C)CO)C[C@H](C)[C@H](CN(C)Cc2ccc(C(=O)Nc4ccccc4N)cc2)OCCCC[C@@H](C)O3)cc1`: the activity change was -83.6% (active).
As for `COc1ccc(S(=O)(=O)Nc2ccc3c(c2)CC(=O)N([C@@H](C)CO)C[C@H](C)[C@@H](CN(C)Cc2ccc(C(=O)O)cc2)O3)cc1`, the activity change is 22.3% (inactive).
To `CO[C@H]1CN(C)C(=O)c2ccc(NC(C)=O)cc2OC[C@@H](C)N(C(=O)c2ccccn2)C[C@@H]1C` belongs 13.4% (inactive); to `C/C=C/c1ccc([C@@H]2[C@@H](CO)N(CC3CCCC3)C23CN(S(=O)(=O)CC)C3)cc1`, -78.3% (inactive); to `C[C@@H]1CN([C@H](C)CO)S(=O)(=O)c2ccc(C3=CCCC3)cc2O[C@H]1CN(C)C(=O)Nc1ccc2c(c1)OCO2`, -57.4% (inactive).
The same measure for `Cc1noc(C)c1S(=O)(=O)N(C)C[C@@H]1OCCCC[C@@H](C)Oc2ccc(NS(=O)(=O)c3ccccc3)cc2C(=O)N([C@H](C)CO)C[C@@H]1C`: -10.1% (inactive).
The same measure for `CC(C)CC#Cc1ccc([C@@H]2[C@@H](CO)N3C(=O)CN(C(=O)Nc4ccc(F)cc4)C[C@H]23)cc1`: -28.4% (inactive); for `COCC(=O)Nc1ccc2c(c1)C(=O)N(C)[C@H]1CC[C@@H](CC(=O)Nc3cn(C)nc3C)O[C@@H]1CO2`: -1.96% (inactive); for `CCS(=O)(=O)N1[C@H](CO)[C@@H](c2ccccc2)C12CN(C(=O)c1ccccc1F)C2`: -5.45% (inactive).
On to `COc1ccc2c3c(n(C)c2c1)[C@@H](CO)N(Cc1ccncc1)CC31CN(C(=O)Nc2cccc(F)c2)C1`, for which the activity change was -46.3% (inactive).
The same measure for `C[C@@H]1CN([C@@H](C)CO)C(=O)c2c(c3ccccc3n2C)-c2ccccc2CO[C@@H]1CN(C)S(=O)(=O)c1ccc(F)cc1`: -60.8% (inactive).
To `C[C@@H]1CN([C@H](C)CO)S(=O)(=O)c2ccc(C#Cc3ccccc3F)cc2O[C@@H]1CN(C)C(=O)c1ccc2c(c1)OCO2` belongs -67% (inactive); to `CCCN1C[C@@H](C)[C@@H](OC)CN(C)C(=O)c2ccc(NC(=O)c3ccc(F)cc3)cc2OC[C@@H]1C`, -14.3% (inactive); to `O=C(NC1CCCCC1)N1CC2(C1)[C@H](c1ccccc1)[C@@H](CO)N2S(=O)(=O)Cc1ccccc1`, -4.41% (inactive).
To `CCC(=O)Nc1ccc2c(c1)C(=O)N(C)C[C@@H](OC)[C@@H](C)CN(Cc1ccccc1F)[C@H](C)CO2` belongs -23.2% (inactive); to `CCCNC(=O)[C@@H]1[C@@H](CO)[C@@H]2Cn3c(ccc(-c4cccc(OC)c4)c3=O)[C@H]1N2C(=O)NCCC`, 8.98% (inactive).
For `CCCN(C)C[C@H]1OCCCC[C@@H](C)Oc2ccc(NC(=O)Nc3ccc(F)cc3)cc2C(=O)N([C@@H](C)CO)C[C@H]1C`, the activity change was -91.5% (active).
The same measure for `O=C(N[C@H]1CC[C@@H](CCNS(=O)(=O)Cc2ccccc2)O[C@H]1CO)c1ccccc1F`: -32.4% (inactive); for `COc1ccc2c3c([nH]c2c1)[C@@H](CO)N(Cc1ccccc1OC)CC31CCN(C)CC1`: 35.1% (inactive).
To `COc1cccc(C#Cc2cnc3c(c2)C(=O)N([C@@H](C)CO)C[C@H](C)[C@@H](CN(C)C(=O)C2CCC2)O3)c1` belongs -74.6% (inactive); to `COc1ccc2c3c([nH]c2c1)[C@@H](CO)N(Cc1nccs1)CC31CCN(C(=O)C2CCCC2)CC1`, -74.5% (inactive).
In the case of `COc1ccc2c3c([nH]c2c1)[C@@H](CO)N(C(=O)NC(C)C)CC31CN(C(=O)C2CCCC2)C1`, the activity change was 12.7% (inactive).
The same measure for `CO[C@H]1CN(C)C(=O)c2cc(NC(=O)c3ccc4c(c3)OCO4)ccc2OC[C@@H](C)N(CCC(F)(F)F)C[C@H]1C`: -12.7% (inactive).
To `CC(C)CC#Cc1ccc2c(c1)O[C@@H](CN(C)C(=O)c1ccccc1F)[C@H](C)CN([C@H](C)CO)S2(=O)=O` belongs -71.3% (inactive).
Turning to `C[C@@H]1CN([C@H](C)CO)C(=O)c2cccc(NC(=O)CCCCCC(=O)Nc3ccccc3N)c2O[C@H]1CN(C)Cc1ccc(Oc2ccccc2)cc1`, the activity change is -91.8% (active).
To `COC(=O)N(C)C[C@H]1OCc2ccccc2-c2ccccc2C(=O)N([C@@H](C)CO)C[C@H]1C` belongs 23.3% (inactive); to `C/C=C/c1ccc([C@H]2[C@@H](CO)N(C(=O)NCCC)[C@H]2CN(C)C(C)=O)cc1`, 0.514% (inactive); to `COc1ccc2c3c([nH]c2c1)[C@H](CO)N(C(=O)c1ccccc1)CC31CCN(S(=O)(=O)c2cccs2)CC1`, 23.2% (inactive).
The same measure for `CO[C@H]1CN(C)C(=O)c2ccc(NC(=O)C3CC3)cc2OC[C@H](C)N(C(=O)CN2CCOCC2)C[C@@H]1C`: 26.1% (inactive).
Consider `O=C(C[C@@H]1C=C[C@H](NC(=O)Nc2ccccc2F)[C@@H](CO)O1)NCc1ccccc1`, for which the activity change was -0.106% (inactive).
The same measure for `COc1ccc2c3c(n(C)c2c1)[C@@H](CO)N(C(C)=O)CC31CCN(Cc2nccs2)CC1`: -11.3% (inactive); for `Cc1noc(C)c1S(=O)(=O)Nc1ccc2c(c1)C(=O)N([C@@H](C)CO)C[C@@H](C)[C@H](CN(C)S(=O)(=O)c1ccc(Cl)cc1)OCCCC[C@H](C)O2`: -80.6% (active).
Regarding `Cc1ccccc1S(=O)(=O)N1CC(=O)N2[C@H](CO)[C@H](c3ccc(C#CC4CC4)cc3)[C@@H]2C1`, the activity change was -84.8% (active).
As to `COc1ccc(-c2ccc([C@@H]3[C@@H](C#N)N(C(=O)C4CCCCC4)[C@H]3CO)cc2)cc1`, the activity change was -30.1% (inactive).
Regarding `C[C@@H]1CN([C@H](C)CO)C(=O)c2cc(-c3ccccc3)cnc2O[C@H]1CN(C)C(=O)NC1CCCC1`, the activity change is -13% (inactive).
As to `O=C(Nc1cccc(Cl)c1)N[C@@H]1CC[C@@H](CCNC(=O)C2CCOCC2)O[C@@H]1CO`, the activity change was -0.665% (inactive).
The same measure for `COc1ccccc1NC(=O)N1CC(=O)N2[C@@H](CO)[C@H](c3ccc(C#CC4CC4)cc3)[C@@H]2C1`: -3.54% (inactive).
The same measure for `C[C@H]1CCCCO[C@@H](CN(C)Cc2ccc(C(F)(F)F)cc2)[C@@H](C)CN([C@@H](C)CO)C(=O)c2cc(NC(=O)Nc3ccccc3)ccc2O1`: -74.7% (inactive); for `Cc1ccc(S(=O)(=O)N(C)C[C@@H]2OCCCC[C@@H](C)Oc3ccc(NC(=O)Nc4ccc(C(F)(F)F)cc4)cc3C(=O)N([C@@H](C)CO)C[C@@H]2C)cc1`: -86.1% (active).
The same measure for `CO[C@H]1CN(C)C(=O)c2ccc(NC(=O)Nc3ccc4c(c3)OCO4)cc2OC[C@H](C)NC[C@H]1C`: 0.516% (inactive); for `O=C1CN(S(=O)(=O)c2ccccc2)C[C@H]2[C@H](c3ccc(C#CCc4ccccc4)cc3)[C@@H](CO)N12`: -82.9% (active).
In the case of `C[C@@H]1CCCCO[C@H](CN(C)C(=O)Nc2ccc(C(F)(F)F)cc2)[C@H](C)CN([C@H](C)CO)C(=O)c2cc(NC(=O)Nc3ccc(C(F)(F)F)cc3)ccc2O1`, the activity change was -80.3% (active).
The same measure for `C[C@H](CO)N1C[C@H](C)[C@H](CN(C)S(C)(=O)=O)Oc2ncc(C3=CCCC3)cc2C1=O`: 25.5% (inactive); for `C[C@@H]1CN([C@@H](C)CO)S(=O)(=O)c2ccc(C#Cc3ccccc3)cc2O[C@@H]1CN(C)C(=O)Nc1ccccc1`: -58.2% (inactive).
To `Cc1ccc(S(=O)(=O)N(C)C[C@@H]2Oc3cc(C4=CCCC4)ccc3S(=O)(=O)N([C@@H](C)CO)C[C@@H]2C)cc1` belongs -71.1% (inactive); to `C[C@H](CO)N1C[C@H](C)[C@H](CN(C)C(=O)C2CCC2)Oc2ncc(C#CCc3ccccc3)cc2C1=O`, -34.2% (inactive).
Turning to `Cc1ccc(S(=O)(=O)Nc2ccc3c(c2)C(=O)N([C@@H](C)CO)C[C@@H](C)[C@H](CN(C)C(=O)Nc2cccc4ccccc24)OCCCC[C@H](C)O3)cc1`, the activity change is -81.5% (active).
The same measure for `CCCC(=O)Nc1ccc2c(c1)OC[C@@H](C)N(Cc1ccccc1F)C[C@@H](C)[C@H](OC)CN(C)C2=O`: -88.8% (active); for `COCC(=O)N1CC2(C1)[C@@H](c1ccc(-c3cccc(F)c3)cc1)[C@@H](CO)N2C(=O)COC`: 13.9% (inactive).
The same measure for `N#C[C@@H]1[C@H](c2ccccc2C2=CCCCC2)[C@@H](CO)N1S(=O)(=O)c1cccc(F)c1`: -43.9% (inactive).
For the compound `COc1ccc2c3c(n(C)c2c1)[C@H](CO)N(Cc1ccccc1Cl)CC31CN(C(=O)CN(C)C)C1`, the activity change is -83.6% (active).
Consider `CC(C)NC(=O)Nc1ccc2c(c1)C(=O)N([C@@H](C)CO)C[C@@H](C)[C@H](CN(C)Cc1ccc(Cl)c(Cl)c1)OCCCC[C@H](C)O2`, for which the activity change was -77.6% (inactive).
As for `COc1ccc(NC(=O)Nc2ccc3c(c2)C(=O)N([C@H](C)CO)C[C@H](C)[C@H](CN(C)Cc2ccncc2)OCCCC[C@H](C)O3)cc1`, the activity change was 29.4% (inactive).
The same measure for `C/C=C/c1ccc([C@@H]2[C@H](CO)N(CC3CCCC3)C23CN(C(=O)CC)C3)cc1`: -53.8% (inactive).
